The panel holds about 83,000 compounds, 20% with a hit somewhere; the sample as a whole holds those more often.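 Cells were grown in 96-well plates and exposed to the test compound at a single concentration for 48 hours; results are reported as percent growth, with values below 10 considered active.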 Calls of active or inactive are those of the source.
What was measured:
Experiment in all cases: NCI-60 one-dose screen, 48 h (100 = growth as untreated, 0 = no growth, -100 = all killed)
Conditions in all cases: 10 µM unless noted
[1] = system: HCT-15 colon
[2] = system: HT29 colon
[3] = system: SNB-75 CNS
[4] = system: SNB-19 CNS
[5] = system: U251 CNS
[6] = system: PC-3 prostate
[7] = system: SK-MEL-5 melanoma
[8] = system: UACC-62 melanoma
[9] = system: LOX IMVI melanoma
[10] = system: SK-MEL-28 melanoma

Measured: growth

CCOC(=O)c1ccc(N(CCC(=O)O)C(C)=O)cc1
inactive: [1] 103% | [2] 97.4% | [3] 94.7% | [4] 106% | [5] 102% | [6] 90% | [7] 102% | [8] 99.4% | [9] 105% | [10] 103%

CCCc1cc2c(cc1CN(Cc1cc3c(cc1CCC)OCO3)C(=N)OCC)OCO2
inactive: [1] 94.8% | [2] 52.4% | [3] 95.6% | [4] 94% | [5] 67.3% | [6] 59.3% | [7] 88.8% | [8] 77.2% | [9] 83.6% | [10] 102%

NC(=Nc1ccccc1)SCCCSC(N)=Nc1ccccc1
inactive: [1] 82.4% | [2] 93.9% | [3] 78.4% | [4] 95.8% | [5] 95.6% | [6] 74.7% | [7] 85.5% | [8] 73.4% | [9] 86.7% | [10] 106%

Nc1nonc1-c1nc2ccccc2n1Cc1ccc(F)cc1
inactive: [1] 30.4% | [2] 17.3% | [3] 32.4% | [4] 63.8% | [5] 52.3% | [6] 61.7% | [7] 56.8% | [8] 48.8% | [9] 49.1% | [10] 61.3%

CC(=O)c1c(C)nc(-c2cc(C)cc(Cl)c2)nc1-c1cccc(Oc2ccccc2)c1
inactive: [1] 60.2% | [2] 39.5% | [3] 72.4% | [4] 79.3% | [5] 76.1% | [6] 53.4% | [7] 77.1% | [8] 52.1% | [9] 78.4% | [10] 76.2%

C/C(=C\C(=N\N=C(N)N)c1ccc(Cl)cc1)c1ccc(Cl)cc1
active: [1] -69.5% | [2] -70.1% | [3] -82.9% | [4] -79.8% | [5] -93% | [6] -80% | [7] -98.7% | [8] -87.3% | [9] -59.1% | [10] -81%

COc1cc(/C=C/C(=O)c2c(C)nc3ccccc3c2C)ccc1OCCCOc1cc2c(cc1OC)C(=O)N1CCC[C@H]1C=N2
active: [1] -25.9% | [2] -71.9% | [3] -76.8% | [4] -49.8% | [5] -66.4% | [6] -15.9% | [7] -98.8% | [8] -81.3% | [9] -99.3% | [10] -63.1%

CC1=C(O)C(=O)C(c2c(C)cc(C)c(Br)c2C)=C(O)C1=O
inactive: [1] 35.5% | [2] 66.7% | [3] 59.6% | [4] 63.9% | [5] 65.8% | [6] 84.5% | [7] 57.4% | [8] 40.7% | [9] 35.7% | [10] 73.5%

CCCc1n(Cc2ccc3ccccc3n2)cc[n+]1Cc1ccc2ccccc2n1
inactive: [1] 95.7% | [2] 16.8% | [3] 19.5% | [4] 19.1% | [5] 20.6% | [6] 24.8% | [9] 18% | [10] 19.3%
active: [7] -49% | [8] 1.66%

O=C(NCCNC(=O)c1cc(S(=O)(=O)NCCc2ccccc2)c(O)c(O)c1O)c1cc(S(=O)(=O)NCCc2ccccc2)c(O)c(O)c1O
active: [8] -15%
inactive: [1] 40.5% | [2] 108% | [3] 63% | [4] 35.7% | [5] 31.3% | [6] 40.2% | [7] 15.6% | [9] 15% | [10] 54.2%

c1ccc(-c2[nH]c3ccccc3c2-c2ccccc2)cc1
inactive: [1] 79.6% | [2] 88.4% | [3] 84.7% | [4] 97.5% | [5] 87.8% | [6] 79.4% | [7] 104% | [8] 75.8% | [9] 79.8% | [10] 119%

O=C1OCC2=C1C(c1cccc(Br)c1)c1cc3c(cc1N2CCO)OCCO3 (stereo not given)
active: [2] 2.11% | [5] 6.01% | [7] 1.61%
inactive: [1] 13.9% | [3] 28.5% | [4] 31.6% | [6] 25.4% | [8] 27.3% | [9] 23.5% | [10] 51.7%

O=C(O)c1cn(-c2ccccc2)nc1-c1ccc(O)cc1
inactive: [1] 98.4% | [2] 94.7% | [3] 86.1% | [4] 97.4% | [5] 96.4% | [6] 91.2% | [7] 106% | [8] 90.8% | [9] 91.7% | [10] 101%

COc1cc(NC(C)CCCN)c2ncccc2c1Sc1ccc(Cl)cc1 (stereo not given)
active: [2] -46.4% | [9] -62.4%
inactive: [1] 39.3% | [3] 48.7% | [4] 78.3% | [5] 39.3% | [6] 47.1% | [7] 67.3% | [8] 81.2% | [10] 93.3%

O=C(CSc1ccc(Cl)cc1)Nc1ccc(-c2nc3ccccc3s2)c(Cl)c1
inactive: [1] 39.6% | [2] 57% | [3] 79.1% | [4] 62.7% | [5] 52.9% | [6] 30.9% | [7] 79% | [8] 58.4% | [9] 63.2% | [10] 108%

O=C(Nc1ccc(Br)cc1)Nc1ccccc1Cl
inactive: [1] 87.1% | [2] 95.3% | [3] 77.8% | [4] 117% | [5] 91.9% | [6] 83.9% | [7] 101% | [8] 56.5% | [9] 81.3% | [10] 107%

COc1ccc(C(=O)C(C#N)c2cc(OC)c(OC)c(OC)c2)cc1 (stereo not given)
inactive: [1] 102% | [2] 99.2% | [3] 90.7% | [4] 108% | [5] 98.2% | [6] 99% | [7] 102% | [8] 105% | [9] 97.8% | [10] 104%

O=c1[nH]c2cc(Cl)c(Cl)cc2o1
inactive: [1] 101% | [2] 112% | [3] 92.5% | [4] 109% | [5] 95.1% | [6] 64.6% | [7] 115% | [8] 92.8% | [9] 99.4% | [10] 116%

CCc1ccc(Nc2cc(C)c3ccc(O)cc3n2)cc1
inactive: [1] 70.7% | [2] 19.6% | [3] 57.8% | [4] 96.5% | [5] 60.9% | [6] 62.2% | [7] 60.6% | [8] 30.8% | [9] 48.5% | [10] 95.6%

COC(=O)C(C)NC1=C(Cl)C(=O)C(NC(C)C(=O)OC)=C(Cl)C1=O (stereo not given)
inactive: [1] 92.6% | [2] 98.2% | [3] 86% | [4] 94% | [5] 98% | [6] 92% | [7] 79.2% | [8] 99.8% | [9] 91.1% | [10] 111%

O=[N+]([O-])c1cccc(N=C(Nc2cccc([N+](=O)[O-])c2)c2ccccc2)c1
inactive: [1] 68.3% | [2] 47.5% | [3] 84.2% | [4] 92.4% | [5] 82.6% | [6] 51.6% | [7] 70.5% | [8] 70% | [9] 97% | [10] 96.3%

COc1ccc(-c2[nH]nc(N)c2-c2cc(OC)c(OC)c(OC)c2)cc1
inactive: [1] 10.1% | [3] 54.9% | [4] 48.8% | [8] 23.8% | [9] 12.1% | [10] 47.8%
active: [2] -2.71% | [5] 6% | [6] 6.31% | [7] -16.5%

O=C(c1ccccc1)N(CCCCl)C(=O)N(CCCCl)C(=O)c1ccccc1
inactive: [1] 94.6% | [2] 82.1% | [3] 104% | [4] 97.4% | [5] 88.5% | [6] 72.1% | [7] 89.6% | [8] 65.2% | [9] 90% | [10] 133%

NC(N)=N/N=C/c1ccccc1
inactive: [1] 93.1% | [2] 99.8% | [3] 88.6% | [4] 92.5% | [5] 97.5% | [6] 94.1% | [7] 102% | [8] 101% | [9] 100% | [10] 100%

C=CCn1c(SCC(=O)Nc2ccc(/C(C)=N\O)cc2)nnc1-c1cc(-c2ccc(Cl)cc2)nc2ccccc12
active: [9] -66.6%
inactive: [1] 25.1% | [2] 24.7% | [3] 40.9% | [4] 49.4% | [5] 25.8% | [6] 22.9% | [7] 33.9% | [8] 25.5% | [10] 45.3%

C/C(=N\OC(=O)Nc1ccccc1)c1ccccc1
inactive: [1] 96.8% | [2] 105% | [3] 87.7% | [4] 103% | [5] 89.7% | [6] 99.4% | [7] 95.6% | [8] 94.2% | [9] 110% | [10] 101%

CCCCN(CCCC)CCC(O)c1cc2ccc(C(F)(F)F)cc2c2cc(C(F)(F)F)ccc12 (stereo not given)
active: [2] 8.42% | [9] -58.4%
inactive: [1] 27.3% | [3] 60.9% | [4] 72.6% | [5] 45.2% | [6] 35.6% | [7] 38.9% | [8] 40.8% | [10] 77.2%

COCCn1c(Nc2ccc(C(=O)NO)cc2)nc2ccccc21
inactive: [1] 74.9% | [2] 44.1% | [3] 22.1% | [4] 69.6% | [5] 61.4% | [6] 69.5% | [7] 47.4% | [8] 25.8% | [9] 73.6% | [10] 61.3%

Reference: PubChem BioAssay (NCI)
